Experimental findings from PubChem BioAssay (NCI) are described below.

Some test systems named below: T-47D breast; BT-549 breast; MDA-MB-435 melanoma; SW-620 colon; MCF7 breast; HCT-116 colon; HCC-2998 colon; KM12 colon.
Common to all, as to test: NCI-60 one-dose screen, 48 h (100 = growth as untreated, 0 = no growth, -100 = all killed)
Details in all cases: 10 µM unless noted

This is part of a sample that, as a whole, favours compounds with a hit. Of some 83,000 tested, about 20% had one in any assay.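 Step 1: grow cells in 96-well plates. Step 2: add test compound at a single concentration. Step 3: incubate 48 h. Step 4: record percent growth.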 Values without a mark were called inactive. Calls of active or inactive are those of the source. How the source made its calls: active means growth percent below 10; inactive means the rest.

For `COc1cc(C(=O)NNC(=O)c2ccccc2O)cc(OC)c1OC`, the growth in the experiment with T-47D breast was 82.5%; in the experiment on BT-549 breast, 120%; with MDA-MB-435 melanoma it was 96.9%; in the experiment on SW-620 colon, 103%; with MCF7 breast it was 92.2%; in the experiment on HCT-116 colon, 101%. Further, the figures for the growth in the experiment on HCC-2998 colon and in the experiment on KM12 colon were 97.1% and 103%, respectively.

Consider `COCCNC(C(=O)c1ccccc1)c1ccccc1` (stereo not drawn), for which the growth in the experiment on T-47D breast is 92.1%; with BT-549 breast it was 97.6%; in the experiment with MDA-MB-435 melanoma it was 103%; in the experiment with SW-620 colon, 101%; in the experiment on MCF7 breast, 95.3%; with HCT-116 colon, 99.9%. In addition, the growth is 107% with HCC-2998 colon and 104% in the experiment with KM12 colon.

Consider `COc1cc(/C=C/C(=O)c2ccc(Oc3ncnc4ccccc34)cc2)cc(OC)c1OC`, for which the growth was 35.9% in the experiment on T-47D breast; 58% with BT-549 breast; 50.6% in the experiment with MDA-MB-435 melanoma; 53.2% with SW-620 colon; 27% in the experiment with MCF7 breast; 52.8% in the experiment with HCT-116 colon. For the same compound, the growth in the experiment with HCC-2998 colon was 108%; in the experiment with KM12 colon, 19.4%.

On to `Cc1cc(N2CCOCC2)nc(N(CCNc2ccnc3cc(Cl)ccc23)Cc2ccco2)n1`, for which the growth with T-47D breast is -6.08% (active); with BT-549 breast, 30.2%; with MDA-MB-435 melanoma, 26.6%; in the experiment on SW-620 colon, 50.5%; in the experiment with MCF7 breast, 40.6%; in the experiment with HCT-116 colon it was 14.5%. Also, the growth was 62.9% with HCC-2998 colon and 44.8% in the experiment on KM12 colon.

Turning to `S=c1[nH]nc(Cn2c3ccccc3c3ccncc32)o1`, the growth was 96% with T-47D breast; 105% in the experiment with BT-549 breast; 102% in the experiment with MDA-MB-435 melanoma; 104% in the experiment on SW-620 colon; 109% in the experiment with MCF7 breast; 102% with HCT-116 colon. Moreover, the values for the growth in the experiment on HCC-2998 colon and in the experiment with KM12 colon were 106% and 102%, respectively.

`CCCCNc1cc(C(=O)O)cc(S(N)(=O)=O)c1Oc1ccccc1`: the growth in the experiment on T-47D breast is 103%; in the experiment with BT-549 breast it was 104%; in the experiment with MDA-MB-435 melanoma, 99.3%; in the experiment on SW-620 colon it was 99.1%; in the experiment with MCF7 breast, 111%; in the experiment with HCT-116 colon, 110%. Further, the growth with HCC-2998 colon is 103%; with KM12 colon it was 107%.

Turning to `COc1cc(NC(C)CCCN2C(=O)c3ccccc3C2=O)c2nccc(C)c2c1OC` (stereo not drawn), the growth in the experiment on T-47D breast is 78.2%; in the experiment with BT-549 breast it was 113%; in the experiment on MDA-MB-435 melanoma, 104%; in the experiment with SW-620 colon, 93.5%; in the experiment with MCF7 breast, 40.4%; with HCT-116 colon, 87.8%. Moreover, the growth was 113% in the experiment with HCC-2998 colon and 97.4% in the experiment on KM12 colon.

In the case of `O=c1c2ccccc2sc2c(NCCCNCCO)nc3ccccc3c12`, the growth was 65.9% in the experiment with T-47D breast; 72.3% in the experiment with BT-549 breast; 5.01% (active) with MDA-MB-435 melanoma; -62.4% (active) with SW-620 colon; -72.9% (active) in the experiment on MCF7 breast; -57.5% (active) with HCT-116 colon. Also, the values for the growth in the experiment on HCC-2998 colon and with KM12 colon were -49.2% (active) and 6.31% (active), respectively.

As to `O=C(Nc1ccc(-n2ccc3c(NC(=O)c4ccccc4)nccc32)cc1)c1ccc(Cl)c(C(F)(F)F)c1`, the growth was 62.3% with T-47D breast; 37.6% with BT-549 breast; 11.6% in the experiment with MDA-MB-435 melanoma; -45.8% (active) with SW-620 colon; -62.6% (active) in the experiment with MCF7 breast; -92.4% (active) in the experiment with HCT-116 colon. Further, the values for the growth in the experiment with HCC-2998 colon and in the experiment on KM12 colon were 19.7% and -3.15% (active), respectively.

`COc1ccc(Cl)cc1NC(=O)c1cc2c(n1C)-c1nc(NC(=O)C(C)C)sc1CC2`: the growth was 68.2% in the experiment on T-47D breast; 53% with BT-549 breast; 93.8% in the experiment with MDA-MB-435 melanoma; 90.5% in the experiment with SW-620 colon; 84.5% with MCF7 breast; 44.6% in the experiment on HCT-116 colon. The growth with HCC-2998 colon is 122%; in the experiment with KM12 colon it was 92.7%.

Take `COc1ccc2c(c1)OC(N)=C(C#N)C2c1ccc(F)c(F)c1` (stereo not drawn): the growth was 46.8% in the experiment with T-47D breast; 48.3% in the experiment with BT-549 breast; -18.6% (active) in the experiment on MDA-MB-435 melanoma; 21.3% with SW-620 colon; 18.8% with MCF7 breast; 24.2% in the experiment on HCT-116 colon. The growth in the experiment with HCC-2998 colon is 49.7%; in the experiment on KM12 colon it was 28.6%.

`CN1CCN(CC(=O)N(C)c2ccc(N=C(c3ccccc3)c3c(O)[nH]c4ccc(C#N)cc34)cc2)CC1`: the growth in the experiment on T-47D breast was 69.4%; in the experiment with BT-549 breast it was 15.1%; with MDA-MB-435 melanoma, 23.9%; in the experiment on SW-620 colon it was 16.5%; in the experiment with MCF7 breast it was 12.7%; with HCT-116 colon, 9.41% (active). For the same compound, the growth in the experiment with HCC-2998 colon is 39.8%; in the experiment with KM12 colon it was 9.43% (active).

On to `COc1ccc(-c2nn(-c3ccc(NC(=O)Nc4ccc(Cl)c(C(F)(F)F)c4)cc3)cc2-c2ccncc2)cc1Cl`, for which the growth is 24.7% in the experiment on T-47D breast; 0.583% (active) in the experiment on BT-549 breast; -16.6% (active) with MDA-MB-435 melanoma; 3.24% (active) with SW-620 colon; 7.96% (active) in the experiment on MCF7 breast; -7.68% (active) in the experiment on HCT-116 colon. For the same compound, the growth with HCC-2998 colon is 11.3%; in the experiment on KM12 colon, 0.474% (active).

Take `CCOC(=O)c1noc2c1CCc1c-2cn(Cc2ccc(OC)cc2)c1-c1cc(OC)c(OC)c(OC)c1`: the growth in the experiment on T-47D breast was 40.9%; in the experiment on BT-549 breast, 19.6%; with MDA-MB-435 melanoma it was -28.1% (active); in the experiment on SW-620 colon, 22.9%; with MCF7 breast, 18%; in the experiment on HCT-116 colon, 8.2% (active). Moreover, the growth with HCC-2998 colon is 39.6%; in the experiment with KM12 colon it was 21.3%.

For the compound `Nc1ncc(-c2ccc3ncnc(Nc4ccc(F)c(Cl)c4)c3c2)cn1`, the growth was 26% in the experiment on T-47D breast; 22.5% with BT-549 breast; 84% with MDA-MB-435 melanoma; 66.4% with SW-620 colon; 27.1% in the experiment with MCF7 breast; 21% in the experiment with HCT-116 colon. In addition, the growth in the experiment with HCC-2998 colon was 83.9%; in the experiment on KM12 colon, 66.1%.

`O=C1OC(c2ccc(-c3ccccc3)cc2)=C/C1=C/C=C/c1ccccc1`: the growth was 101% in the experiment on T-47D breast; 111% in the experiment on BT-549 breast; 106% with MDA-MB-435 melanoma; 97% with SW-620 colon; 87.9% in the experiment on MCF7 breast; 88% in the experiment on HCT-116 colon. Moreover, the growth in the experiment with HCC-2998 colon was 106%; with KM12 colon, 103%.
